For 35 compounds, outcome, AC50 and Potency results are on record in PubChem BioAssay (NCATS).

For some of these results: Results with a measured potency or affinity are listed apart. Active and inactive are the calls of the source.

For assay [1] the following is noted: Ebola virus entry assay, green channel fluorescence.
For assay [2] the following is noted: Ebola virus entry assay, reporter ratio channel; AC50: Channel type: primary unless noted; outcome: Channel type: primary unless noted.
The conditions of assay [3]: Ebola virus entry assay, blue channel (ratio component).
For assay [4] the following is noted: Ebola virus entry reporter assay, green channel fluorescence.
The conditions of assay [5]: Ebola virus entry cell assay, ratio channel.
Assay [6] is described as follows: Immunotoxin (SS1P) sensitization/mitigation study. Vehicle arm (DMEM) (AID 1159513). Also: potency is read from the fitted curve at half-maximal effect. To be noted: cell viability with vehicle (DMEM); series mostly up to 46.1 µM.
For assay [7] the following is noted: Ebola virus entry assay, blue channel fluorescence.

`Nc1ccc(S(=O)(=O)Nc2ccccn2)cc1`: the result in assay [1], in assay [2] and in assay [3] was inactive.
Consider `Cc1ccccc1C(=O)N1CC/C(=N\OS(=O)(=O)O)c2ccc(Cl)cc21`, for which the outcome in assay [1], in assay [2] and in assay [3] was inactive.
`CCCCCC[C@@H](CCC)C(=O)O`: the result in assay [1], in assay [2] and in assay [3] was inactive.
As to `O=c1cc[nH]c(=O)[nH]1`, the compound was called inactive in assay [1], in assay [2] and in assay [3].
Turning to `NS(=O)(=O)c1cc(-c2nn[nH]n2)c(NCc2cccs2)cc1Cl`, the compound was classed as inactive in assay [1], in assay [2] and in assay [3].
On to `Cn1c(=O)c2[nH]cnc2n(C)c1=O`, for which the compound was classed as inactive in assay [1], in assay [2] and in assay [3].
`CC(=O)[C@@]1(O)CC[C@H]2[C@@H]3C[C@H](C)C4=CC(=O)C=C[C@]4(C)[C@@]3(F)[C@@H](O)C[C@@]21C`: the compound was classed as inactive in assay [1], in assay [2] and in assay [3].
For the compound `O=C(c1ccccc1)c1ccccc1`, the call in assay [1], in assay [2] and in assay [3] was inactive.
As to `O=C(O)CN1C(=O)c2cccc3cccc(c23)C1=O`, the compound was called inactive in assay [1], in assay [2] and in assay [3].
Turning to `Cc1cn([C@@H]2O[C@H](CO)[C@@H](O)[C@H]2F)c(=O)[nH]c1=O`, the result in assay [1], in assay [2] and in assay [3] was inactive.
For the compound `Cc1ccc2ccc(Cl)cc2n1`, the compound was called inactive in assay [1], in assay [2] and in assay [3].
With `CN[C@@H]1[C@@H](O)[C@@H](O[C@@H]2[C@H](O)[C@H](O[C@H]3OC(CN)=CC[C@H]3N)[C@@H](N)C[C@H]2N)OCC1(C)O` (stereo not given in full), the compound was classed as inactive in assay [1], in assay [2] and in assay [3].
As to `NCC(=O)CCC(=O)O`, the compound was classed as inactive in assay [1], in assay [2] and in assay [3].
With `C[C@]12C=CC(=O)C=C1[C@@H](F)C[C@@H]1[C@@H]2[C@@H](O)C[C@@]2(C)[C@H]1CC[C@]2(O)C(=O)CO`, the outcome in assay [1], in assay [2] and in assay [3] was inactive.
With `C=CCc1ccc(O)c(OC)c1`, the compound was classed as inactive in assay [1], in assay [2] and in assay [3].
With `O=C(CO)[C@@H](O)[C@H](O)[C@@H](O)CO`, the compound was classed as inactive in assay [1], in assay [2] and in assay [3].
As for `O=c1c(-c2ccc(O)cc2)coc2cc(O)cc(O)c12`, the compound was called inactive in assay [1], in assay [2] and in assay [3].
For the compound `CCc1cccc(CC)c1NC(=O)CN(CC(=O)O)CC(=O)O`, the result in assay [1], in assay [2] and in assay [3] was inactive.
For the compound `CO[C@@]1(NC(=O)CSCC#N)C(=O)N2C(C(=O)O)=C(CSc3nnnn3C)CS[C@@H]21`, the outcome in assay [1], in assay [2] and in assay [3] was inactive.
In the case of `Nc1cc(C(Cl)=C(Cl)Cl)c(S(N)(=O)=O)cc1S(N)(=O)=O`, the call in assay [1], in assay [2] and in assay [3] was inactive.
Regarding `NC(CO)(CO)CO`, the outcome in assay [1], in assay [2] and in assay [3] was inactive.
`CCCCCCCCCCCCCCCC(=O)O`: the result in assay [1], in assay [2] and in assay [3] was inactive.
Consider `O=C(Oc1ccccc1)c1ccccc1O`, for which the compound was classed as inactive in assay [1], in assay [2] and in assay [3].
`C=CCN1CCc2nc(N)sc2CC1`: the call in assay [1], in assay [2] and in assay [3] was inactive.
`COc1ccc2cc1Oc1cc3c(cc1OC)CC[N+](C)(C)[C@H]3Cc1ccc(cc1)Oc1c(OC)c(OC)cc3c1[C@@H](C2)[N+](C)(C)CC3`: the compound was classed as inactive in assay [1], in assay [2] and in assay [3].
As to `CCCCCCCCCCCCOCCO`, the compound was classed as inactive in assay [1], in assay [2] and in assay [3].
For `O=S(=O)(O)CCS`, the call in assay [1], in assay [2] and in assay [3] was inactive.
Turning to `COc1ccc(CCN(C)CCCN2CCc3cc(OC)c(OC)cc3CC2=O)cc1OC`, the outcome in assay [1], in assay [2] and in assay [3] was inactive.
As for `CC(=O)CC(c1ccccc1)c1c(O)c2ccccc2oc1=O` (stereo not given), the compound was called inactive in assay [1], in assay [2] and in assay [3].
`CC[C@H]1OC(=O)[C@H](C)[C@@H](O[C@H]2C[C@@](C)(OC)[C@@H](O)[C@H](C)O2)[C@H](C)[C@@H](O[C@@H]2O[C@H](C)C[C@H](N(C)C)[C@@H]2O)[C@](C)(O)C[C@@H](C)CN(C)[C@H](C)[C@@H](O)[C@]1(C)O`: the call in assay [4] was inactive. Moreover, the AC50 in assay [5] is 2510 nM (active).
`CNC(=O)c1ccccc1Sc1ccc2c(/C=C/c3ccccn3)n[nH]c2c1`: the Potency in assay [6] was 1050 nM (active).
In the case of `CCCc1nn(C)c2c(=O)[nH]c(-c3cc(S(=O)(=O)N4CCN(C)CC4)ccc3OCC)nc12`, the Potency entry in assay [6] is “inactive”.
As for `COc1cc(Br)c(C[N+]2(CCOCCC3CCC4CC3C4(C)C)CCOCC2)cc1OC` (stereo not given), the compound was classed as inactive in assay [7], in assay [4] and in assay [5].
As for `CCC(=O)NCCC1CCc2ccc3c(c21)CCO3` (stereo not given), the outcome in assay [7], in assay [4] and in assay [5] was inactive.
As for `CCCCC(=O)N(Cc1ccc(-c2ccccc2-c2nn[nH]n2)cc1)[C@@H](C(=O)O)C(C)C`, the result in assay [7], in assay [4] and in assay [5] was inactive.

One may read the AC50 as the midpoint of the concentration-response curve, whichever way the signal moves.
